From PubChem BioAssay (EPA / NIEHS) come the findings set out here.

Structures are written as SMILES. Calls of active or inactive are those of the source. Rule for the calls: active = hit-call score of the fitted dose curve at least 0.9, where 1 is the maximum; inactive = score below 0.9.

A word on the AC50: it is the midpoint of the concentration-response curve, whichever way the signal moves.

What all share (details): mRNA level, 48 h; actives raise or lower the signal
Read-out in assay [1]: Insulin Like Growth Factor 1 (IGF1), IGF1 (gene 3479)
Briefly: LTEA_HepaRG_IGF1: Life Technologies and Expression Analysis (LTEA) Assay for Insulin Like Growth Factor 1 (IGF1) using HepaRG (AID 2283506). The procedure, abridged: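 Endpoint: IGF1 mRNA change by qRT-PCR, housekeeping-normalized, fitted bidirectionally relative to 0.5% DMSO vehicle. Human HepaRG cells were treated 48 h in serum-free induction medium, eight half-log concentrations topping at 100 uM.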

Read-out in assay [2]: Intercellular Adhesion Molecule 1 (ICAM1), ICAM1 (gene 3383)
Description: LTEA_HepaRG_ICAM1: Life Technologies and Expression Analysis (LTEA) Assay for Intercellular Adhesion Molecule 1 (ICAM1) using HepaRG (AID 2283507). The gist of the method: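 Readout is qRT-PCR mRNA level, normalized to three housekeeping genes and fitted bidirectionally against 0.5% DMSO vehicle. Human HepaRG cultures received compound for 48 h, top concentration 100 uM with half-log dilutions.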

Read-out in assay [3]: Insulin-like growth factor-binding protein 1 (IGFBP1), IGFBP1 (gene 3484)
Briefly: LTEA_HepaRG_IGFBP1: Life Technologies and Expression Analysis (LTEA) Assay for Insulin-like growth factor-binding protein 1 (IGFBP1) using HepaRG (AID 2283508). The procedure, abridged: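 Thawed HepaRG cells are plated for 48 h, switched to serum-free induction medium, then dosed in duplicate for another 48 h (100 uM top, half-log steps). Lysates in RLT go to qRT-PCR, and gain or loss of signal is fitted relative to vehicle.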

Read-out in assay [4]: Interleukin 6 (IL6), IL6 (gene 3569)
Briefly: LTEA_HepaRG_IL6: Life Technologies and Expression Analysis (LTEA) Assay for Interleukin 6 (IL6) using HepaRG (AID 2283509). The gist of the method:
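Changes in IL6 mRNA, up or down relative to 0.5% DMSO controls, were derived from concentration-response curves in human HepaRG cells treated for 48 h at up to 100 uM, with ACTB, GAPDH and POLR2A as normalizers.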

Read-out in assay [5]: Interleukin 6 Receptor (IL6R), IL6R (gene 3570)
Description: LTEA_HepaRG_IL6R: Life Technologies and Expression Analysis (LTEA) Assay for Interleukin 6 Receptor (IL6R) using HepaRG (AID 2283510).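 For AC50: differentiated human HepaRG liver cells in serum-free induction medium; TaqMan qRT-PCR signal normalized to ACTB GAPDH and POLR2A housekeeping genes.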 The procedure, abridged: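 In this HepaRG screen, test chemicals act on cells for 48 h at up to 100 uM (eight half-log points, duplicate wells). IL6R expression is quantified by qRT-PCR after normalization to ACTB, GAPDH and POLR2A, with DMSO as baseline.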

Read-out in assay [6]: Potassium channel subfamily K member 1 (KCNK1), KCNK1 (gene 3775)
Description: LTEA_HepaRG_KCNK1: Life Technologies and Expression Analysis (LTEA) Assay for Potassium channel subfamily K member 1 (KCNK1) using HepaRG (AID 2283511). The gist of the method: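 Human HepaRG cultures receive test chemicals for 48 h in 0.5% DMSO, top concentration 100 uM with half-log dilutions. Induction or suppression of KCNK1 mRNA relative to DMSO is derived by bidirectional fitting of qRT-PCR data.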

Read-out in assay [7]: Keratin 19 (KRT19), KRT19 (gene 3880)
Description: LTEA_HepaRG_KRT19: Life Technologies and Expression Analysis (LTEA) Assay for Keratin 19 (KRT19) using HepaRG (AID 2283512). The procedure, abridged: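 KRT19 transcript levels, measured by Fluidigm qRT-PCR against three housekeeping genes, are fitted for gain or loss of signal relative to DMSO. Human HepaRG cells receive test chemicals (top 100 uM, half-log steps, 0.5% DMSO) for 48 hours.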

Read-out in assay [8]: JUN Transcription Factor, JUN (gene 3725)
Description: LTEA_HepaRG_JUN: Life Technologies and Expression Analysis (LTEA) Assay for JUN Transcription Factor using HepaRG (AID 2283513). The procedure, abridged:
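Gene-expression endpoint: JUN mRNA (qRT-PCR, normalized to three reference genes) in HepaRG cultures treated 48 h with chemicals, duplicate wells, 100 uM maximum with half-log dilutions; bidirectional fitting relative to 0.5% DMSO.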

Read-out in assay [9]: Lipase C (LIPC), LIPC (gene 3990)
Briefly: LTEA_HepaRG_LIPC: Life Technologies and Expression Analysis (LTEA) Assay for Lipase C (LIPC) using HepaRG (AID 2283514). The procedure, abridged:
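In this multiplexed gene-expression screen, human HepaRG cultures received test chemicals for 48 h across eight concentrations with 100 uM highest, in duplicate. Values reflect LIPC mRNA induction or suppression versus DMSO vehicle, from normalized qRT-PCR.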

Read-out in assay [10]: Lipoprotein lipase (LPL), LPL (gene 4023)
Briefly: LTEA_HepaRG_LPL: Life Technologies and Expression Analysis (LTEA) Assay for Lipoprotein lipase (LPL) using HepaRG (AID 2283515). The gist of the method: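 Concentration-response testing used half-log steps from 100 uM in 0.5% DMSO on human HepaRG cells, 48 h, duplicate wells. Phenobarbital 1 mM served as induction control; LPL mRNA was normalized to ACTB, GAPDH, POLR2A.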

Read-out in assay [11]: MicroRNA 122 (MIR122), gene 406906
Description: LTEA_HepaRG_MIR122: Life Technologies and Expression Analysis (LTEA) Assay for MicroRNA 122 (MIR122) using HepaRG (AID 2283516). Note: the transcript read is the microRNA miR-122. The procedure, abridged: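 Changes in transcript abundance, up or down relative to 0.5% DMSO vehicle, were scored after 48 h chemical treatment of HepaRG cells (maximum 100 uM). Quantification used TaqMan qRT-PCR normalized to housekeeping genes.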

Read-out in assay [12]: matrix metalloproteinase-10 (MMP10), MMP10 (gene 4319)
Description: LTEA_HepaRG_MMP10: Life Technologies and Expression Analysis (LTEA) Assay for matrix metalloproteinase-10 (MMP10) using HepaRG (AID 2283517). The gist of the method:
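In differentiated HepaRG cultures kept in 0.5% DMSO, test chemicals act for 48 h over an eight-point range with a top dose of 100 uM. Expression is then quantified by TaqMan RT-PCR against ACTB, GAPDH and POLR2A.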

Read-out in the next assay: MYC, MYC (gene 4609)
Description: LTEA_HepaRG_MYC: Life Technologies and Expression Analysis (LTEA) Assay for MYC using HepaRG (AID 2283518). The gist of the method: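 HepaRG, ~100,000 cells/well, collagen I; 48 h plating; serum-free induction medium; 48 h dosing, duplicate, 100 uM top, half-log, 0.5% DMSO; total RNA → qRT-PCR MYC; gain/loss fit vs DMSO.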

Read-out in assay [13]: matrix metalloproteinase-3 (MMP3), MMP3 (gene 4314)
Description: LTEA_HepaRG_MMP3: Life Technologies and Expression Analysis (LTEA) Assay for matrix metalloproteinase-3 (MMP3) using HepaRG (AID 2283519). The gist of the method:
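Human liver HepaRG cultures received chemicals (top concentration 100 uM, 0.5% DMSO) for 48 h in duplicate. MMP3 mRNA induction or loss was then assessed via TaqMan qRT-PCR with housekeeping-gene normalisation.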

Read-out in assay [14]: Paternally Expressed 10 (PEG10), PEG10 (gene 23089)
Description: LTEA_HepaRG_PEG10: Life Technologies and Expression Analysis (LTEA) Assay for Paternally Expressed 10 (PEG10) using HepaRG (AID 2283520).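 For AC50: PEG10 transcript by qRT-PCR normalised to ACTB GAPDH and POLR2A.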 The gist of the method: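 After 48 h exposure of differentiated HepaRG cells (0.5% DMSO vehicle, eight concentrations up to 100 uM, duplicates), PEG10 mRNA was measured by TaqMan qRT-PCR. Values were normalised to endogenous control genes and analysed bidirectionally against vehicle.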

Read-out in assay [15]: Nuclear factor NF-kappa-B p105 subunit (Homo sapiens) (UniProt P19838)
Briefly: LTEA_HepaRG_NFKB1: Life Technologies and Expression Analysis (LTEA) Assay for Nuclear Factor Kappa B Subunit 1 (NFKB1) using HepaRG (AID 2283521).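 For outcome: differentiated human HepaRG liver cells in serum-free induction medium; TaqMan qRT-PCR transcript normalised to ACTB GAPDH and POLR2A housekeeping genes.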 The gist of the method:
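HepaRG, 48 h exposure; 8-pt half-log series from 100 uM in 0.5% DMSO; duplicates. Readout: NFKB1 mRNA by qRT-PCR (Fluidigm arrays), housekeeping-normalized. Gain/loss fit vs DMSO baseline.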

Read-out in assay [16]: Protein phosphatase 2A (PPP2R4), PTPA (gene 5524)
Description: LTEA_HepaRG_PPP2R4: Life Technologies and Expression Analysis (LTEA) Assay for Protein phosphatase 2A (PPP2R4) using HepaRG (AID 2283522). The gist of the method: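 Using HepaRG cultures maintained in 0.5% DMSO, chemicals are tested 48 h at up to 100 uM in duplicate. Induction or suppression of PPP2R4 mRNA, measured by qRT-PCR, is fitted bidirectionally against the vehicle baseline.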

Read-out in assay [17]: Phosphatase and tensin (PTEN), PTEN (gene 5728)
Description: LTEA_HepaRG_PTEN: Life Technologies and Expression Analysis (LTEA) Assay for Phosphatase and tensin (PTEN) using HepaRG (AID 2283523). The gist of the method:
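Expression of PTEN is quantified in the human liver line HepaRG following two days of dosing (top concentration 100 uM, half-log dilutions, 0.5% DMSO). Values derive from bidirectional curve fitting relative to DMSO controls.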

Read-out in assay [18]: solute carrier (SLC22A1), SLC22A1 (gene 6580)
Description: LTEA_HepaRG_SLC22A1: Life Technologies and Expression Analysis (LTEA) Assay for solute carrier (SLC22A1) using HepaRG (AID 2283524).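 For AC50: differentiated human HepaRG liver cells in serum-free induction medium; TaqMan qRT-PCR normalized to ACTB GAPDH and POLR2A housekeeping genes.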 The procedure, abridged: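 Transcript induction or suppression of SLC22A1 in human HepaRG cultures is scored after 48 h chemical treatment, with DMSO (0.5%) as baseline for bidirectional fitting. Concentrations span eight half-log points topping at 100 uM.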

Read-out in assay [19]: Pyruvate Dehydrogenase Kinase 4 (PDK4), PDK4 (gene 5166)
Briefly: LTEA_HepaRG_PDK4: Life Technologies and Expression Analysis (LTEA) Assay for Pyruvate Dehydrogenase Kinase 4 (PDK4) using HepaRG (AID 2283525). The gist of the method:
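Eight-point, half-log concentration series (max 100 uM, 0.5% DMSO) applied to differentiated HepaRG cells for 48 h in duplicate. Endpoint: PDK4 mRNA induction or repression by qRT-PCR against DMSO baseline.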

Sequence of Nuclear factor NF-kappa-B p105 subunit (Homo sapiens) (P19838 whole entry, looked up): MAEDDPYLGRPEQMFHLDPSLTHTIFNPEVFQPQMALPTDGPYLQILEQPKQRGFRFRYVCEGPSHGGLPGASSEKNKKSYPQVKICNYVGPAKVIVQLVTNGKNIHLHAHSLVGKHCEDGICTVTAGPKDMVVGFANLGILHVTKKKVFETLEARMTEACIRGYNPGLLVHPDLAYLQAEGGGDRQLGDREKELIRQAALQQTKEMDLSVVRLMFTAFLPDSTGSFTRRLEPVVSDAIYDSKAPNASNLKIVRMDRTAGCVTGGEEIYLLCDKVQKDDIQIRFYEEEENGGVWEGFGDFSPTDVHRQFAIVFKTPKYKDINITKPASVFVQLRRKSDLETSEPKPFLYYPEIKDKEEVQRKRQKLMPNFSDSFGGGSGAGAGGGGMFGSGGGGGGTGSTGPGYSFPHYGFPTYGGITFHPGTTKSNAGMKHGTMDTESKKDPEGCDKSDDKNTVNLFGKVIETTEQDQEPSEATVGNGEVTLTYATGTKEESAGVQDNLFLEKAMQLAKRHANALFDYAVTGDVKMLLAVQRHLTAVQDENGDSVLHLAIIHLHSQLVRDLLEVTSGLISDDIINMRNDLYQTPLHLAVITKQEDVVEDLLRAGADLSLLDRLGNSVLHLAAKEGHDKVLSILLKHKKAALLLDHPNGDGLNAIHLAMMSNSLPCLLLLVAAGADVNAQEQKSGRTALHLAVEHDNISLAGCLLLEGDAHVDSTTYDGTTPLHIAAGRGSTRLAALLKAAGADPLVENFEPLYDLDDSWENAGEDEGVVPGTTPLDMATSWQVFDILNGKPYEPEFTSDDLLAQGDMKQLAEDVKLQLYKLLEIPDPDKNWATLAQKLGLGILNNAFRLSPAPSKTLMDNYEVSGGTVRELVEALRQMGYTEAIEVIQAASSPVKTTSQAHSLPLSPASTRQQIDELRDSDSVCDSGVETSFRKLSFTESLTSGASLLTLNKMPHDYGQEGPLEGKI

Consider `NC(=O)NO`, for which, in [1], the AC50 is 14.3 µM (active). In addition, the outcome in [2], in [3], in assay [4], in assay [5], in [6] and in assay [7] was inactive. For the same compound, the outcome in assay [8] was “inactive”; in assay [9] it was “inactive”; in assay [10], “inactive”; in assay [11], “inactive”; in assay [12], “inactive”; with MYC, MYC (gene 4609) it was “inactive”. Besides, the result in [13], in assay [14], in assay [15], in assay [16], in assay [17] and in assay [18] was inactive.

Consider `CCCN(C1CCN(C(=O)C2CCNCC2)CC1)[C@@H]1CCc2ccc(OC)cc2C1`, for which the AC50 in [1] is 50 µM (active); in assay [2], 77.4 µM (active); in [3] it was 69.5 µM (active); in assay [4], 84.2 µM (active); in assay [5] it was 50 µM (active); in [9], 69.6 µM (active). Further, the AC50 in assay [11] was 80 µM (active); with MYC, MYC (gene 4609), 89.5 µM (active); in assay [14], 60.2 µM (active); in [15], 0.304 µM (active); in [18], 83 µM (active). The outcome in [6], in [8], in assay [10], in assay [12], in [13] and in assay [16] was inactive. The result in assay [17] and in assay [19] was inactive.

Turning to `Cn1c(=O)c2c(ncn2C)n(C)c1=O`, the call in [1], in assay [2], in assay [3], in assay [4], in assay [5] and in assay [6] was inactive. In addition, the compound was classed as inactive in [7], in [8], in [9], in assay [10], in assay [11] and in assay [12]. The outcome was “inactive” in the assay with MYC, MYC (gene 4609); “inactive” in [13]; “inactive” in [14]; “inactive” in assay [16]; “inactive” in assay [17]; “inactive” in assay [18]. Further, the compound was called inactive in [19].
